Measured values published in PubChem BioAssay (NCATS).
Values joined by “and” are separate entries in the source; they are usually repeats but may differ in a detail not shown here. Identical values can stand only once. Results filed as inconclusive are left out. Some compounds were tested as several samples or in several runs, with calls that do not always agree. Active and inactive are the calls of the source. Unless noted, calls follow the shape of the dose curve; as a rule, active = well fitted curve in the direction sought with a large enough effect; inconclusive = small, poorly fitted or top-dose-only effect, or another doubt; inactive = no such curve, though single readings can be large; an effect the other way counts as inactive or inconclusive.

Experiments:
[1] = target: Catechol O-methyltransferase (Homo sapiens) (UniProt P21964); assay: Confirmatory Screen for Target Class Profiling of Small Molecule Inhibitors of Methyltransferases (AID 1745852; calls by dose curve; also: potency is read from the fitted curve at half-maximal effect; as to activity change, negative = inhibition: % is scaled to controls: 0 for no effect and ±100 for the full control effect); conditions: MTase-Glo luminescence, SAH detection, recombinant enzyme; measured here: COMT max response; stronger effect = lower value
Chain of Catechol O-methyltransferase (Homo sapiens) (P21964 whole entry, looked up): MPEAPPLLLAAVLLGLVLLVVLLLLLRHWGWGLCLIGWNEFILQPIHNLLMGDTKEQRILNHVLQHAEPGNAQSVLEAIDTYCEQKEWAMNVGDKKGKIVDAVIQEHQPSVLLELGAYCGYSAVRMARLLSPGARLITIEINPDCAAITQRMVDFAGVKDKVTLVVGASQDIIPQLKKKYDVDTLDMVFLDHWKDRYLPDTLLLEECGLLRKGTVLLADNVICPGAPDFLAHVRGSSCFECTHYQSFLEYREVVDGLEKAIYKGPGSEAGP

[2] = target: Guanidinoacetate N-methyltransferase (Homo sapiens) (UniProt Q14353); assay: as above; conditions: MTase-Glo luminescence, SAH detection, recombinant enzyme; activity change, negative = inhibition: at 57.3 µM (top of the series) unless noted; series mostly up to 57.3 µM
[3] = target: Nicotinamide N-methyltransferase (Homo sapiens) (UniProt P40261); assay: as above; conditions: MTase-Glo luminescence, SAH detection, recombinant enzyme; measured here: NNMT max response; stronger effect = lower value
Chain of Nicotinamide N-methyltransferase (Homo sapiens) (P40261 whole entry, looked up): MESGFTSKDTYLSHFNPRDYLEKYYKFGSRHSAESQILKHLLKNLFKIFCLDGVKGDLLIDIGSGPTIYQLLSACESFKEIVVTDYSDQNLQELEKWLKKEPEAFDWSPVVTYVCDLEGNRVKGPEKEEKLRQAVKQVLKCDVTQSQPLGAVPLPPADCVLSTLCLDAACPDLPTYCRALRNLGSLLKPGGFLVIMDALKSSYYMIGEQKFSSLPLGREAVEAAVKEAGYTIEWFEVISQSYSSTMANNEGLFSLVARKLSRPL

[4] = target: Phenylethanolamine N-methyltransferase (Homo sapiens) (UniProt P11086); assay: as above; conditions: MTase-Glo luminescence, SAH detection, recombinant enzyme; measured here: PNMT max response; stronger effect = lower value
Chain of Phenylethanolamine N-methyltransferase (Homo sapiens) (P11086 whole entry, looked up): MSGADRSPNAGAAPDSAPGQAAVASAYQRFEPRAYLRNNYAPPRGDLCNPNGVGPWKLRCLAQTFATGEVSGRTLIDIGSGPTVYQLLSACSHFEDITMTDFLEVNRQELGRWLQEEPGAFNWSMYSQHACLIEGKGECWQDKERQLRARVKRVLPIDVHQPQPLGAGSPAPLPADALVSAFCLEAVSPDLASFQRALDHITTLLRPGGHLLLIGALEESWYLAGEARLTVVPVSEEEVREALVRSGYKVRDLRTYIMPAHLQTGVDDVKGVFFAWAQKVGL

[5] = target: Glutathione peroxidase 1 (Homo sapiens) (UniProt P07203); assay: Primary qHTS Assay for Inhibitors of Recombinant Selenoprotein Glutathione Peroxidase 1 (GPX1) (AID 1845191); conditions: recombinant GPX1, GR-coupled NADPH fluorescence, 15 min; series mostly up to 48.8 µM; also: nearly all actives have a fitted effect of over 65% in size; as to activity, negative = inhibition: % is scaled to controls: 0 for no effect and ±100 for the full control effect
Chain of Glutathione peroxidase 1 (Homo sapiens) (P07203 whole entry, looked up): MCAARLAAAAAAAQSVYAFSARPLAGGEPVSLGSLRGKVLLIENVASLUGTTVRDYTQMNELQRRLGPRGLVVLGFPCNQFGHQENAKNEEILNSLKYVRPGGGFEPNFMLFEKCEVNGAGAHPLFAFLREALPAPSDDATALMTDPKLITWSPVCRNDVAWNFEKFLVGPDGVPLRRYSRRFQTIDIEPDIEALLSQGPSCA
In short: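 Recombinant GPX1 (10 nM final) was preincubated with compound for 30 min at room temperature, then reacted with 1 mM GSH, 0.5 mM CHP, 0.5 mM NADPH and 100 nM glutathione reductase; NADPH fluorescence (340/450 nm) was read at 0 and 15 min.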

[6] = target: Phospholipid hydroperoxide glutathione peroxidase GPX4 (Homo sapiens) (UniProt P36969); assay: Primary qHTS Assay for Inhibitors of Recombinant Selenoprotein Glutathione Peroxidase 4 (GPX4) (AID 1845192); conditions: recombinant GPX4, GR-coupled NADPH fluorescence, 15 min; series mostly up to 50 µM; also: nearly all actives have a fitted effect of over 65% in size; also: potency is read from the fitted curve at half-maximal effect; as to activity change, negative = inhibition: % is scaled to controls: 0 for no effect and ±100 for the full control effect
Chain of Phospholipid hydroperoxide glutathione peroxidase GPX4 (Homo sapiens) (P36969 whole entry, looked up): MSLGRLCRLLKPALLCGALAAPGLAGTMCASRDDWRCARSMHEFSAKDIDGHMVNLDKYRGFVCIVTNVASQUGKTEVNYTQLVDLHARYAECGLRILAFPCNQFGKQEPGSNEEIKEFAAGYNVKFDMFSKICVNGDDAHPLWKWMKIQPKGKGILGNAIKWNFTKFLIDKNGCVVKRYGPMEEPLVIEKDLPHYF
In short: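 GR-coupled readout: 100 nM GR, 1 mM GSH, 0.5 mM NADPH; NADPH fluorescence (ex 340/em 450 nm) read at t=0 and after 15 min RT. GPX4 200 nM, preincubated 30 min with compound; substrate 0.5 mM CHP.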

[7] = target: Luciferin 4-monooxygenase (Photinus pyralis) (UniProt P08659); assay: Primary firefly luciferase (FLuc) qHTS assay for identification of artifact compounds. (AID 1845220); conditions: purified firefly luciferase, luminescence, 5 min; series mostly up to 54.1 µM; also: nearly all actives have a fitted effect of over 60% in size; also: potency is read from the fitted curve at half-maximal effect;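 as to activity change, negative = inhibition: plate controls were DMSO vehicle for no effect and no enzyme for full effect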
In short: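 In this counter-screen for luciferase artifacts, test compounds met substrate (10 uM each luciferin and ATP) before 10 nM enzyme started the reaction. Light output was measured 5 min later.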

[8] = Primary fluorescence-based thiol-reactive (MSTI) qHTS assay for identification of artifact compounds. (AID 1845221); conditions: MSTI thiol-reactivity probe, 1 h; series mostly up to 53.8 µM; also: nearly all actives have a fitted effect of over 65% in size; also: potency is read from the fitted curve at half-maximal effect
In short: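 Compounds were incubated 1 h at room temperature in the dark with the MSTI probe (4 uM) in PBS pH 7.4, 2% DMSO. Signals were normalized between Acetyl-MSTI and MSTI.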

[9] = system: Nanoluciferase (engineered Oplophorus gracilirostris luciferase); assay: Primary Nanoluciferase (NLuc) qHTS assay for identification of artifact compounds. (AID 1845222); conditions: NLuc-conditioned medium, Nano-Glo luminescence, 5 min; series mostly up to 54.1 µM;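 also: NLuc secreted into diluted conditioned medium of S16 cells; 0% = DMSO and -100% = no enzyme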
In short: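 Using secreted nanoluciferase in S16 culture medium (0.22 um filtered, 1:55 dilution), compounds were preincubated 15 min at RT. Signal was generated with Nano-Glo reagent (1:100) over 5 min.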

[10] = Primary redox qHTS assay for identification of artifact compounds. (AID 1845223); conditions: Amplex Red/HRP redox cycling with DTT, fluorescence; series mostly up to 53.8 µM; also: potency is read from the fitted curve at half-maximal effect
In short: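 Amplex Red (25 uM) and HRP (250 mU/mL) in HBSS, with compounds for 15 min, then 250 uM DTT for 30 min, room temperature, dark. Fluorescence 525/598 nm read; normalized to DMSO and 10 uM DA3003; Hill fit.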

Compound | activity [1] | Potency [2] | activity [3] | activity [4] | Potency [5] | Potency [6] | Potency [7] | Potency [8] | Potency [9] | Potency [10] | activity change, negative = inhibition [2] | outcome [7] | activity, negative = inhibition [9]
c1cc(NCCc2c[nH]c3ccccc23)cc(Nc2ccncc2)c1 | -7.79% | 48.2 µM (active) | -26% | -13.2% | inactive | inactive | inactive | 2.67 µM (active) | inactive | inactive | – | – | –
CN(C)c1ccc(NC(=O)NS(=O)(=O)c2ccc(Cl)cc2)cc1 | -53.7% | 27.1 µM (active) | -25% | -83.5% | inactive | inactive | – | 1.89 µM (active) | inactive | 3.36 µM (active) | – | – | –
CNCCC(c1cccs1)c1ccc(O)c2ccccc12 (stereo not given) | -4.76% | – | -7.38% | -1.78% | inactive | inactive | inactive | – | inactive | – | 2.71% | – | –
Cc1cc2c(N3CCCC3)nc(N3CCCC3)nc2n1C | -23.9% | 24.1 µM (active) | -27.1% | -17.6% | inactive | inactive | inactive | – | inactive | 0.844 µM (active) | – | – | –
N#CSc1cc(SC#N)c(N)nc1N | -83.2% | 4.08 µM (active) | -72% | -48.1% | inactive | inactive | – | – | – | 5.05 µM (active) | – | inactive [at 11.6 µM] | -17.4% [at 11.6 µM] (inactive)
O=C1NC(=O)C(c2cnc3ccccn23)=C1c1cn2c3c(cc(F)cc13)CN(C(=O)N1CCCCC1)CC2 | -28.3% | – | -51.2% | -20.8% | inactive | inactive | inactive | – | inactive | inactive | -13.3% | – | –
CCC(CC)C(c1ccc(Nc2nc3ccccc3s2)cc1)n1cncn1 (stereo not given) | -3.56% | – | -14.5% | -5.31% | inactive | – | inactive | inactive | inactive | inactive | -4.47% | – | –
CCn1c2ccccc2c2cc(Nc3ccnc(NCCCN4CCOCC4)n3)ccc21 | -20% | – | -66.6% | -29.8% | inactive | – | inactive | – | inactive | inactive | -7.76% | – | –
CCc1c(Cl)c(O)c(Cl)c(O)c1C(=O)O[C@H]1[C@H](O)[C@H](OC)[C@H](OC/C2=C\C=C\C[C@H](O)/C(C)=C\[C@H](CC)[C@@H](O[C@@H]3OC(C)(C)[C@@H](OC(=O)C(C)C)[C@H](O)[C@@H]3O)/C(C)=C/C(C)=C/C[C@@H]([C@@H](C)O)OC2=O)O[C@@H]1C | -16.7% | – | -8.66% | -8.05% | inactive | inactive and 5.01 µM (active) | inactive | – | inactive | – | -5.75% [at 29.8 µM] | – | –
COc1cc2nc(N3CCN(C(=O)c4ccco4)C4CCCCC43)nc(N)c2cc1OC (stereo not given) | -2.31% | – | -31.3% | 0.0711% | inactive | 22.7 µM (active) | inactive | – | inactive | inactive | 0% | – | –
C=CC(=O)Nc1ccc(CN2C(=O)N(c3cc(OC)cc(OC)c3)Cc3cnc(Nc4ccc(N5CCN(C)CC5)cc4)nc32)cc1 | -18.9% | – | -1.46% | -2.5% | inactive | inactive | inactive | – | inactive | – | -0.849% | – | –
C=C1C(=O)OC2CC(C)C(CCC(C)O)=CCC12 (stereo not given) | -95.7% | – | -3.12% | -3.4% | inactive | inactive | 6.75 µM (active) | – | inactive | inactive | -4.2% | – | –
COc1cc(/C=N\NC(=O)c2ccc3c(c2)OCO3)ccc1OCc1ccccc1 | -3.52% | – | -20.5% | -1.07% | inactive | – | inactive | inactive | inactive | inactive | 1.69% | – | –
COc1ccc2nc3n[nH]c(C)c3c(NCCOCCO)c2c1 | -59.3% | 27.1 µM (active) | -38.5% | -54.6% | inactive | – | inactive | – | inactive | inactive | – | – | –
N#Cc1ccc(N2N=C3c4ccc(C(=O)O)cc4CC[C@@H]3[C@@H]2C2CCCC2)cc1Cl | 7.42% | – | -82.8% | 0.228% | inactive | – | inactive | inactive | inactive | – | -0.344% | – | –
CC1(CO)CC(O)[C@]2(C(=O)O)CCC34CC3(C=CC3[C@]5(C)C(CC[C@]34C)C(C)(CO)[C@@H](O)[C@H](O)[C@@H]5O)C2C1 (stereo not given in full) | -56.5% | – | -2.18% | -2.96% | inactive | inactive | inactive | – | inactive | inactive | -5.29% [at 29.8 µM] | – | –
Cc1[nH]c2ccccc2c1CCNCc1ccc(/C=C/C(=O)NO)cc1 | 16.3% | – | -6% | -2.09% | inactive | inactive | inactive | – | inactive | inactive | -2.13% | – | –
CC1=C(C(=O)OC2CCCCC2)C(c2ccc([N+](=O)[O-])cc2)C2=C(CC(C)(C)CC2=O)N1 (stereo not given) | -30.3% | 19.2 µM (active) | -8.48% | -64.1% | inactive | inactive | – | inactive | – | 2.12 µM (active) | – | – | –
C=C1C(=O)OC2/C=C(\C)CC/C=C(\C=O)C(OC)C(OC(=O)C(C)CC)C12 (stereo not given) | -70.5% | – | -2.69% | -0.332% | inactive | inactive | inactive | – | inactive | inactive | -5.12% | – | –
CN(C)[C@@H]1CCc2[nH]c3ccc(NC(=O)c4ccc(F)cc4)cc3c2C1 | 0.841% | – | 0.33% | -1.89% | inactive | inactive | inactive | – | inactive | inactive | 0% | – | –
COC(C)(C)CCn1nc(Nc2c(C)cccc2C)c2cnc(Nc3ccc(OCCN4CCCC4)c(F)c3)nc21 | -6.73% | – | -23.2% | -4.06% | inactive | inactive | inactive | – | inactive | inactive | 0% | – | –
C=C1C(=O)O[C@H]2CC(=C)[C@H]3CC[C@@](C)(O)[C@@H]3CC12 (stereo not given in full) | -86% | – | 0% | 3.31% | inactive | – | – | 5.32 µM (active) | inactive | – | 1.75% | – | –
